Laboratory results published in PubChem BioAssay (NCI).
This is part of a sample that, as a whole, favours compounds with a hit. Of some 79,000 tested, about 15% had one in any assay. The source made the active and inactive calls. Rule as the data show it: active = growth inhibition above about 70%; inactive = the rest.

test: NCI Yeast Anticancer Drug Screen. Data for the rad50 strain (AID 155);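 also: 0% = growth of vehicle-only cultures of the same strain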; details: S. cerevisiae rad50 strain growth inhibition; at 100.0 µM; hits give high values
Procedure, shortened: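 Readout: growth inhibition relative to vehicle-treated cultures. Compound exposure was carried out in a genetically defined yeast strain deficient in DNA damage repair.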

| Structure (SMILES) | growth inhibition |
| --- | --- |
| Cc1cccc2c(C(O)CBr)cc(-c3ccc(Cl)cc3)nc12 (configuration not stated) | 88% (active) |
| CN(C)C[C@H]1CC[C@@H](CN(C)C)C1=O | 78% (active) |
| CC1=C(SCCO)C(=O)c2ccccc2C1=O | 42% (inactive) |
| COC(=O)CCNc1c2ccccc2nc2cccc([N+](=O)[O-])c12 | 97% (active) |
| CC(/C=C/c1ccc2c(c1)OCO2)[N+](=O)[O-] (configuration not stated) | 99% (active) |
| COC(=O)C1=C(C)NC(C)=C(C(=O)OCCCN2CCC(c3ccccc3)(c3ccccc3)CC2)C1c1cccc([N+](=O)[O-])c1 (configuration not stated) | 84% (active) |
| CCOC(=O)c1cnc2c(C(F)(F)F)cccc2c1N=[N+]=[N-] | 95% (active) |
| O=[N+]([O-])c1cc2no[n+]([O-])c2cc1N1CCCCC1 | 95% (active) |
| COC(=O)c1ccc(NCC2=CC(=O)C=CC2=O)cc1O | 93% (active) |
| CCCCCCCCNC(=O)C1=C(C)NC(C)=C(C(=O)NCCCCCCCC)C1 | 4% (inactive) |
| S=C(Nc1ccc(Cl)c(Cl)c1)SCc1ccc2c(c1)OCO2 | 94% (active) |
| O=S(=O)(CCCl)c1ccccc1Cl | 98% (active) |
| Nc1ccccc1CC(O)C(=O)O (configuration not stated) | 95% (active) |
| CN(C)c1ccc(Sc2ccc3nc(N)nc(N)c3c2)cc1 | 40% (inactive) |
| CC(C)C1=CCC2C(=C1)CCC1C(C)(C(=O)O)CCCC21C (configuration not stated) (tested in a mixture with another compound) | 92% (active) |
| Cc1ccc(S(=O)(=O)Oc2cc(Cl)c(Cl)cc2Cl)cc1 | 17% (inactive) |
| CSC(=S)Nc1cc(C)ccn1 | 92% (active) |
